Inconclusive results are not listed. Activity calls are given as the source filed them. Calls follow the shape of the dose curve; as a rule, active = well fitted inhibition curve with a large enough effect; inconclusive = small, poorly fitted or top-dose-only effect; inactive = flat fitted curve, though single readings scatter.
target: Glutathione peroxidase 1 (Homo sapiens) (UniProt P07203); test: Primary qHTS Assay for Inhibitors of Recombinant Selenoprotein Glutathione Peroxidase 1 (GPX1) (AID 1845191); settings: recombinant GPX1, GR-coupled NADPH fluorescence, 15 min; series mostly up to 48.8 µM; activity, negative = inhibition: at the top concentration; also: nearly all actives have a fitted effect of over 65% in size
Sequence (P07203 whole entry, looked up): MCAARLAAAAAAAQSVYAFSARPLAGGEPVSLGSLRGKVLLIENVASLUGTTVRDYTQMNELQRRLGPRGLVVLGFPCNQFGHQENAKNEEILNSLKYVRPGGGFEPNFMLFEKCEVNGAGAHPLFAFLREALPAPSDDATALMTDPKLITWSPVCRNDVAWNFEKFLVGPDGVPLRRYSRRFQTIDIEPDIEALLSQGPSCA
Text: Assay Provider: Elias S.J. Arner MD PhD.
Department of Medical Biochemistry and Biophysics
Karolinska Institutet, Solna, Stockholm, Sweden
Selenoprotein glutathione peroxidases (GPX), like the ubiquitously expressed GPX1 and the ferroptosis modulator GPX4, enact their antioxidant activities by reducing hydroperoxides using glutathione. […] GPX1 and GPX4 inhibitors have thus shown promise as anti-cancer agents. Existing inhibitors are often promiscuous, or modulate GPX activity only indirectly, so novel direct inhibitors identified through screening against GPX1 and GPX4 could be valuable. Here, we developed optimized glutathione reductase (GR)-coupled GPX assays for the biochemical high-throughput screen (HTS) of almost 12,000 compounds with known mechanisms of action. Initial hits were triaged using a GR counter-screen, assessed for isoform specificity using a separate GPX2 assay, and were assessed for general selenocysteine-targeting activity using a thioredoxin reductase (TXNRD1) assay. With this suite of assays, we identified novel GPX1/GPX2- and GPX4-specific inhibitors and can here present a validated pipeline for future discovery research for selenoprotein-targeting agents.
SEQUENCE No. (e.g., 1, 2, 3, etc.); […] (e.g., Cells, Incubation, Reagent, etc.); VALUE; DESCRIPTION.
1; Reagent 1; 3 uL; GPx1 enzyme or no enzyme control in 1536-well, black, solid Greiner assay plate.
2; Compound; 25 nL; Kalypsis pin tool (Wako USA) equipped with a 1536-well pin head.
3; Incubation; 30 min; room temperature.
4; Reagent 2; 1 uL; 10 nM GPX1, 1 mM GSH, 0.5 mM CHP, 0.5 mM NADPH, 100 nM GR, 0.01% BSA substrate
5; Detection; Fluorescence; ViewLux microplate reader, excitation 340 nm and emission 450 nm.
6; Incubation; 15 min; room temperature.
7; Detection; Fluorescence; ViewLux microplate reader, excitation 340 nm and emission 450 nm.
NOTES (numbers refer to Sequence numbers above)
1. 3 uL of 16.66 nM GPX1 and 0.016% BSA in assay buffer (50 mM Tris-HCl, 2 mM EDTA (pH 7.5), 150 mM NaCl) was added to columns 3-48 of 1536-well assay plates using a BioRAPTR Flying Reagent Dispenser (Let's Go Robotics (LGR), Carlsbad, CA). A no-enzyme control (0.01% BSA in TES assay buffer) was added to columns 1-2.
2. 25 nL of test compounds and DMSO controls were added to each well with a pin tool (Kalypsys).
3. The assay plates were incubated for 30 minutes at room temperature.
4. 1 uL of master mix (500 nM glutathione reductase (GR), 5 mM reduced glutathione (GSH), 2.5 mM NADPH in assay buffer) was added. 1 uL of cumene hydroperoxide (CHP) ([2.5 mM] in 50% EtOH) was then added within 5 minutes to initiate the reaction. Final concentrations were: 10 nM GPX1, 1 mM GSH, 0.5 mM CHP, 0.5 mM NADPH, 100 nM GR, 0.01% BSA.
5. Initial fluorescence readout (t=0) at 340/450 nm was measured using a ViewLux multimodal detector (PerkinElmer, Waltham, MA).
7. Endpoint fluorescence readout (t=15) at 340/450 nm was measured 15 min after room temperature incubation.
% is scaled to controls: 0 for no effect and ±100 for the full control effect.

SMILES | Potency | activity, negative = inhibition | outcome
CCN(c1cc(-c2ccc(CN3CCOCC3)cc2)cc(C(=O)NCc2c(C)cc(C)[nH]c2=O)c1C)C1CCOCC1 | inactive |  | 
Cc1ccc(C2(C(=O)N3CCC(n4nc(-c5ccccc5)oc4=O)CC3)CC2)cc1 |  | -14.6% (inactive) | 
Cc1cc(-c2cnc(N)c3c(-c4ccc5scnc5c4)csc23)n(C)n1 |  |  | inactive
CN[C@@H]1CCc2[nH]c3ccc(C(N)=O)cc3c2C1 |  | 1.96% (inactive) | 
O=c1nc(-c2ccccn2)sc2ccccc12 |  |  | inactive
CC(C)(C)CC(=O)OCC(=O)[C@@]12OC(C)(C)O[C@@H]1C[C@H]1[C@@H]3CCC4=CC(=O)C=C[C@]4(C)[C@@]3(F)[C@@H](O)C[C@@]12C |  | -25.9% (inactive) | 
COc1ccc2cc3c(NC(=O)c4ccco4)nn(C)c3nc2c1 |  | -16.6% (inactive) | 
O=C(Nc1ccccc1C(=O)Nc1ccc(CCO)cc1)c1ccc([N+](=O)[O-])cc1 |  |  | inactive
CCCCCCCC(=O)CC[C@@H]1[C@@H](C/C=C\CCCC(=O)OC(C)C)[C@@H](O)C[C@H]1O |  | 0.378% (inactive) | 
COc1cc(/C=C/C(=O)NCCn2c(C(F)(F)F)cc3ccccc32)cc(OC)c1OC |  | -19.2% (inactive) | 
CN(C)CCn1cc(-c2ccc(F)cc2)c(-n2cccc2)n1 |  | -12.8% (inactive) | 
CCOC(=O)c1csc(Nc2ccc(Cl)cc2)n1 |  |  | inactive
CC(C)(C)c1ccc(C(=O)Nc2cc(Cl)c(Br)cc2C(=O)O)cc1 |  | -19.8% (inactive) | 
COc1ccc(-c2c(C)nn3c(NCCN4CCOCC4)cc(C)nc23)cc1OC |  |  | inactive
NC(N)=NC(=O)c1cnn(-c2cccc3ncccc23)c1C1CC1 |  | -7.84% (inactive) | 
COc1cccc(N2CCN(C3=Nc4c(F)cccc4[C@H](CC(=O)O)N3c3cc(C(F)(F)F)ccc3OC)CC2)c1 | inactive |  | 
CC[C@H](C)/C=C(C)/C=C/C1=CC2=CC(=O)[C@]3(C)OC(=O)[C@@H](C(C)=O)[C@@H]3C2=CO1 |  |  | inactive [at 27.7 µM]
COc1cc2ncnc(Nc3ccc(O)c(Br)c3)c2cc1OC | inactive |  | 
CC1CCC(=O)CC(SCC(O)C(=O)O)CCC(=O)O1 (stereo not given) |  |  | inactive
C=C1CC2OC(=O)C(COC)C2C(OC(=O)/C(C)=C\C)CC2(C)OC1=CC2=O (stereo not given) |  |  | inactive [at 27.7 µM]

SMILES | Potency | activity, negative = inhibition | outcome
C/C=C(/C=C(C)/C=C/C=C/C=C(\C)C(=O)C12OC1C(O)(CCO)NC2=O)C(=O)OC (stereo not given) |  | -0.0969% [at 27.7 µM] (inactive) | 
CCC(C)c1ccc(NC(=O)Cn2cnc3c2c(=O)n(C)c(=O)n3C)cc1 (stereo not given) |  |  | inactive
Nc1nc2c(cnn2CCCc2ccc(O)cc2)c2nc(-c3ccco3)nn12 |  | 0.972% (inactive) | 
CCCOc1ccc2nc(NC(=O)OC)sc2c1 |  | -12.7% (inactive) | 
COc1ccc(C(=O)Nc2c(Cl)cncc2Cl)cc1OC1CCCC1 |  | -9.03% (inactive) | 
CN(C)CCCn1cc(C2=C(c3c[nH]c4ccccc34)C(=O)NC2=O)c2ccccc21 |  | -28.8% (inactive) | 
CCCCCCCCCCCCCCCC(=O)O[C@@H]1CC(C)=C(/C=C/C(C)=C/C=C/C(C)=C/C=C/C=C(C)/C=C/C=C(C)/C=C/C2=C(C)C[C@@H](OC(=O)CCCCCCCCCCCCCCC)CC2(C)C)C(C)(C)C1 |  | -5.39% (inactive) | 
C=C1CC2OC(=O)C(=C)C2C(O)/C=C(\C)CCC1O (stereo not given) |  | -10.3% (inactive) | 
C=C1CCC[C@]2(C)CC/C(=C(/CO)C(=O)OC)C[C@@H]12 |  | -26% (inactive) | 
CC(C)(C)Oc1ccc(OCC2Cc3ccccc3CN2C(=O)c2cccc3ccccc23)cc1 (stereo not given) |  | 0.0475% (inactive) | 
O=C(Nc1cc(C(F)(F)F)cc(C(F)(F)F)c1)c1cnc(Cl)nc1C(F)(F)F |  | 3.31% (inactive) | 
COc1ccc2[nH]c(=O)c3c(c2c1)OC(C)(C)C=C3 |  |  | inactive
Cc1nc2c(C(F)(F)F)cccc2nc1-c1ccc(-c2cccc(S(C)(=O)=O)c2)cc1 |  | -4.01% (inactive) | 
CCN(CC)CCCS(=O)(=O)N[C@H](CCc1ccccc1)c1nc(Cc2ccc(Br)cc2)no1 |  | -12.2% (inactive) | 
O=C(COc1ccc2ccccc2c1Br)Nc1cccnc1 |  |  | inactive
CN1CCC(c2cn(C)c3ccc(OS(=O)(=O)c4c(F)cccc4F)cc23)CC1 |  |  | inactive
C=C1C(=O)OC2/C=C(\C)CC/C=C(\C)CC(OC(C)=O)C12 (stereo not given) |  | -25.4% (inactive) | 
CCN(Cc1cc(Nc2nc(C)cn3c(-c4cn[nH]c4)cnc23)sn1)C(C)(C)CO |  | -17.9% (inactive) | 
Cc1cn(CCN2CCN(c3ccccc3-c3cc(C#N)cc(C(=O)NCCCN4CCCC4)c3)CC2)c2ccccc12 | inactive |  | 
CC(C)C[C@H](CO)Nc1nc(S[C@@H](C)c2ccccc2)nc2nc(N)sc12 |  | -5.54% (inactive) | 

Reference: PubChem BioAssay (NCATS)
